Our source for the growth values is PubChem BioAssay (NCI).

What all share (assay): NCI-60 one-dose screen, 48 h (100 = growth as untreated, 0 = no growth, -100 = all killed)
Holding throughout (conditions): 10 µM

For test [1], the system named is OVCAR-8 ovarian.
Test [2] relates to OVCAR-5 ovarian.
Test [3] relates to OVCAR-4 ovarian.
In test [4] the test system is SK-OV-3 ovarian.
Test [5] has as its system IGROV1 ovarian.
In test [6] the test system is OVCAR-3 ovarian.
Test [7] has as its system HS 578T breast.
Test [8] has as its system NCI/ADR-RES ovarian.
Test [9] has as its system T-47D breast.
In test [10] the test system is BT-549 breast.
For test [11], the system named is MDA-MB-435 melanoma.
In test [12] the test system is SW-620 colon.
Test [13] has as its system MCF7 breast.
In test [14] the test system is HCT-116 colon.
Test [15] has as its system HCC-2998 colon.
The subject of test [16] is KM12 colon.

Molecules are shown by their SMILES. This is part of a sample that, as a whole, favours compounds with a hit. Of some 83,000 tested, about 20% had one in any assay.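 Negative percent growth values reflect cell death: -40 means 40% of the cells present at the start died, and -100 means all died.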 Values without a mark were called inactive. Active and inactive are the calls of the source. How the source made its calls: active means growth percent below 10; inactive means the rest.

With `c1ccc2c(c1)oc1c3cccnc3ccc21`, the growth in test [1] was 99.7%; in test [2], 100%; in test [3] it was 83%; in test [4], 87.7%; in [5], 54.4%; in [6] it was 106%. Further, the growth was 93.1% in test [7]; 99.7% in test [8]; 39% in test [9]; 79.7% in test [10]; 110% in test [11]; 100% in [12]. Also, the growth in test [13] was 13%; in [14], 84.4%; in [15], 92.7%; in [16], 98.9%.

For `COc1ccc(-n2c(SCc3cc(OC)c(OC)c(OC)c3)nc3ccc(C)cc3c2=O)cc1`, the growth in test [1] is 84.2%; in test [2], 80.6%; in test [3], 67.2%; in test [4], 73.8%; in test [5], 62%; in [6], 59.9%. Also, the growth in test [7] was 77.7%; in test [8], 45.8%; in test [9], 67.8%; in test [10] it was 71.5%; in test [11], -4.51% (active); in [12], 49.3%. Moreover, the growth in test [13] is 24.8%; in test [14], 35%; in [15], 75.7%; in [16], 35.4%.

Consider `CSc1cc(SC)ncn1`, for which the growth in test [1] was 105%; in test [2], 105%; in [3], 113%; in test [4] it was 104%; in test [5], 116%; in test [6], 124%. Moreover, the growth is 115% in [7]; 118% in [8]; 105% in [9]; 104% in test [10]; 115% in [11]; 103% in [12]. Moreover, the growth in test [13] is 97.8%; in test [14], 102%; in test [15], 111%; in test [16] it was 108%.

As for `O=C1NC(=O)N(Cc2ccccc2)CC1Br` (stereo not given), the growth in [1] is 61.9%; in test [2], 85.3%; in [3], 77.7%; in [4], 87%; in test [5] it was 56.9%; in test [6], 92.9%. Moreover, the growth was 114% in [7]; 56.6% in test [8]; 57% in [9]; 94.5% in test [10]; 62.9% in [11]; 51.7% in test [12]. Further, the growth was 56.6% in [13], 28.1% in [14], 95.4% in test [15] and 106% in test [16].

`CCOC(=O)N1C=CC2C=CC1C1C=CC=CC2N1C(=O)OCC` (stereo not given): the growth in test [1] was 96.5%; in [2], 95%; in test [3], 97.8%; in test [4], 97%; in [5] it was 97.8%; in [6] it was 100%. Also, the growth is 87.5% in test [7]; 95.3% in [8]; 98.9% in test [9]; 89.4% in test [10]; 3.79% (active) in test [11]; 82% in test [12]. Further, the growth in test [13] is 76.8%; in [14], 94.7%; in [15], 82.1%; in [16] it was 84.9%.

For the compound `COc1cc(-c2nc(-c3nnc(-c4ccccc4Cl)o3)c3ccccn23)cc(OC)c1OC`, the growth in test [1] is 47.8%; in test [2], 92.5%; in [3], 77.4%; in test [4] it was 84.5%; in test [5], 111%; in test [6], 86.4%. Besides, the growth in test [7] was 83.1%; in test [8], 66.4%; in [9], 61.4%; in test [10], 89.5%; in test [11], 100%; in test [12], 104%. The growth in test [13] is 81.9%; in [14], 97%; in [15], 94.7%; in test [16] it was 80.5%.

As for `CC1CN(Cc2ccccc2)C(=O)NC1=O` (stereo not given), the growth in test [1] is 103%; in [2] it was 115%; in test [3], 123%; in test [4], 111%; in test [5], 124%; in [6], 135%. The growth in test [7] was 108%; in test [8] it was 107%; in test [9], 97.2%; in test [10] it was 103%; in test [11], 110%; in test [12] it was 110%. Further, the growth in test [13] was 94.8%; in [14], 106%; in [15], 110%; in [16], 113%.

For the compound `COc1ccc(CN2CCC(N3CCCC3=O)c3cc(Cl)ccc32)cc1` (stereo not given), the growth was 104% in test [1]; 93.3% in [2]; 95.3% in test [3]; 105% in test [4]; 104% in test [5]; 120% in test [6]. Moreover, the growth in test [7] was 99.3%; in test [8], 90.2%; in test [9] it was 89.5%; in [10], 67.6%; in test [11], 119%; in test [12], 102%. Further, the growth is 100% in [13], 96.8% in [14], 105% in [15] and 103% in [16].

On to `CN(C)c1ccc(-c2cc(-c3cccc(NS(C)(=O)=O)c3)nc(N)c2C#N)cc1`, for which the growth in test [1] is 30%; in [2] it was 52%; in test [3], 45.7%; in test [4], 15.1%; in [5], 80.4%; in [6] it was -48.2% (active). In addition, the growth in test [7] was 15.3%; in test [11], -25.9% (active); in [12] it was 24.3%; in test [13] it was 16.1%; in [14], 5.65% (active); in test [15], -41.9% (active). Further, the growth in test [16] was -14.3% (active).

Take `O=C(/C=C/c1cc2ccccc2[nH]c1=O)c1ccc2c(c1)OCO2`: the growth in test [1] is 96.1%; in test [2], 104%; in test [3], 88%; in test [4], 102%; in test [5] it was 92.5%; in test [6], 102%. Also, the growth was 93.8% in test [7]; 105% in test [8]; 72.2% in test [9]; 84.2% in [10]; 95.7% in [11]; 80.6% in [13]. In addition, the values for the growth in test [14], in [15] and in [16] were 81.6%, 105% and 92.3%, respectively.

Take `O=C1/C(=C/c2ccc(Cl)cc2)SC(=Nc2ccc(Cl)cc2)N1Cc1nc2ccccc2[nH]1`: the growth in test [1] was 66.9%; in test [2] it was 107%; in [4] it was 97.6%; in test [5] it was 64.8%; in [6] it was 81.6%; in test [7] it was 114%. In addition, the growth was 104% in test [10]; 76.3% in test [11]; 59% in test [13]; 53.8% in test [14]; 62% in test [15]; 76.7% in test [16].

In the case of `CC1(O)CCC2CC3OC3(C)CCC3OC3(C)CCC1C2(C)C` (stereo not given), the growth in test [1] was 83%; in test [2], 109%; in [3] it was 109%; in test [4], 104%; in [5], 89.5%; in test [6], 69.4%. The growth was 89.4% in test [7]; 109% in test [8]; 104% in test [9]; 107% in [11]; 99.6% in test [12]; 103% in [13]. Moreover, the growth is 100% in test [14] and 111% in [16].

Consider `CCOC(=O)CCC(NC(=O)c1ccc(N)cc1)C(=O)OCC` (stereo not given), for which the growth in test [1] is 105%; in test [2], 89.6%; in test [3], 95.7%; in test [5], 105%; in test [6], 106%; in [7], 113%. Also, the growth in test [8] is 102%; in test [9], 101%; in test [10], 44.8%; in [11], 117%; in test [12], 107%; in test [13] it was 103%. Moreover, the figures for the growth in test [14], in test [15] and in [16] were 106%, 105% and 106%, respectively.

In the case of `O=C1CC[C@@H]2CCCC[C@@H]2C1`, the growth in [1] was 109%; in [2], 101%; in test [4], 99.4%; in test [5] it was 105%; in [6], 132%; in [7] it was 110%. Moreover, the growth was 110% in test [8]; 93.5% in test [9]; 103% in [11]; 108% in test [12]; 97.2% in test [13]; 104% in [14]. In addition, the growth in test [15] and in test [16] was 112% in each case.

Consider `O=C(CCCCCCC(=O)Nc1cccnc1)NO`, for which the growth in test [2] was 60.8%; in [3] it was 16.1%; in test [4], 78.9%; in [5], 31%; in [6], 25.1%; in test [7] it was 34.6%. Moreover, the growth is 2.65% (active) in [8]; -28.7% (active) in test [9]; 69.5% in [10]; 19.8% in test [11]; 35.6% in [12]; 35.3% in test [13]. The growth was 9.09% (active) in test [14], 40% in [15] and 6.19% (active) in test [16].

`CS(=O)(=O)Nc1cccc(-c2cc(-c3ccccc3Cl)c(C#N)c(N)n2)c1`: the growth in test [1] was 44%; in test [2], 56.3%; in [3], 47.1%; in [4] it was 22%; in test [5], 51.4%; in test [6], -29.3% (active). The growth was -1.53% (active) in test [7]; 36.9% in [9]; -45.8% (active) in test [11]; 24.5% in test [12]; 22.7% in test [13]; 21.8% in test [14]. The growth in test [15] was -3.16% (active); in [16], 24.5%.

For the compound `FC(F)(F)c1ccc(-c2cnc(Cl)nc2N2CCC3(CC2)OCCO3)cc1`, the growth in test [1] is 95%; in [2], 92.9%; in test [3] it was 89.9%; in [4], 88.9%; in test [5], 83.6%; in test [6], 96%. The growth in test [7] was 105%; in test [8] it was 87.4%; in test [10], 97.1%; in [11] it was 101%; in test [12], 103%; in test [13] it was 98.9%. The values for the growth in test [14], in [15] and in test [16] were 82.7%, 102% and 96.3%, respectively.

As to `COc1cccc(-c2cc(-c3cccc(NS(C)(=O)=O)c3)nc(N)c2C#N)c1O`, the growth in test [1] was 42.4%; in [2], 84.1%; in [3] it was 52.8%; in test [4], 27.2%; in test [5], 91.2%; in test [6] it was -16% (active). Also, the growth in [7] is 52.8%; in test [9], 52%; in [10], 58.1%; in test [11], -20.8% (active); in [12] it was 37.4%; in [13], 19.1%. Further, the growth was 24.7% in [14], -25.3% (active) in [15] and 23.1% in test [16].

Take `O=C(Nc1ccc(CO)cc1)c1ccccc1Nc1ccnc(C(F)(F)F)c1`: the growth in test [1] is 98.3%; in [2] it was 104%; in test [3] it was 98.2%; in [4], 101%; in [5], 101%; in test [6], 110%. The growth in test [7] was 93.7%; in test [8] it was 102%; in test [10], 104%; in test [11], 106%; in [12] it was 105%; in [13] it was 97.1%. Also, the growth in [14] was 101%; in [15], 106%; in [16], 99.4%.

As to `O=C(CSSCC(=O)c1ccc(Cl)cc1)c1ccc(Cl)cc1`, the growth in test [1] was 47.8%; in test [2], 60.1%; in [3] it was 85.8%; in [4], 60%; in test [5], 78.9%; in test [6] it was 78.4%. Further, the growth in [8] was -13% (active); in [9] it was 74.8%; in test [10], 84.9%; in test [11], 47.9%; in [12], 51.1%; in test [13], 86.7%. In addition, the growth in test [14] was 35.4%; in test [15], 63.1%; in test [16] it was 44.8%.
